# Source: ChEMBL document CHEMBL3988442, “University of Dundee, Small-Polar-MMV Screening Library” (2021)
# In all, about 48,000 compounds went through this assay and about 13,000 (27%) showed an effect of 50% or more. The list shows a part of the results.
# System: Wolbachia pipientis
# Test: Anti-Wolbachia Cell-Based Screen
# Type: functional
# Design: scale not given: in the data most compounds retested in dose-response had high values
# Details: 5 µM
row,SMILES,Percent Effect [%]
1,CCCc1nnc(NC(=O)N2CCCC2c2ccncc2)s1 (configuration not stated),3.484
2,CN(CC(=O)N1CCCC1)Cc1nc2c(cnn2C)c(=O)[nH]1,28.73
3,CC(C(=O)N1CCCN(c2ncccc2C#N)CC1)n1cncn1 (configuration not stated),99.83
4,Cc1oc(CN(C)C(=O)c2ccc(C(F)(F)F)cc2)cc1C(=O)O,-14.62
5,CCN1CCCC(C)(C(=O)NCc2nccn2Cc2ccccc2)C1 (configuration not stated),105.1
6,c1cnnc(N2CCCC2CNc2ncnc3c2CCC3)c1 (configuration not stated),2.71
7,COCC(=O)Nc1ccc([C@@H](O)[C@H]2COCC(=O)N2CC(C)C)cc1,0.04576
8,CC(C)c1cc(NCC2(N(C)C)CCCC2)ncn1,-5.055
9,CCc1nnc2n1CCN(C(=O)C(OC)c1ccccc1)C2 (configuration not stated),-1.714
10,CCc1ccc(C2CC(=O)Nc3cc(NS(C)(=O)=O)ccc32)o1 (configuration not stated),85.79
11,Cc1nc2[nH]cnc(NCCN3CCCC3)c-2n1,101.2
12,O=C(Cn1cc(I)cn1)N1CCc2ccccc2C1,13.89
13,CN(C)Cc1nc2c(o1)CN(C(=O)c1ccncc1F)C2,-6.758
14,CCc1cc(N2CCC(n3cc(C(=O)NC4CC4)nn3)CC2)ncn1,-11.68
15,CS(=O)(=O)NCCNC(=O)NC1(c2ccc(Cl)cc2)CCC1,-10.79
16,Cc1cc(N2CCCC2c2nnc3n2CCCCC3)nc(C)n1 (configuration not stated),112.6
17,CCc1nsc(NC2CC(=O)N(C(C)(C)C)C2)n1 (configuration not stated),-4.433
18,NC[C@H]1CC[C@H](C(NC(=O)c2ccccc2)c2ccccn2)CC1 (some centres not stated),-1.705
19,Cc1cnn(CC2CCCN2C(=O)c2csc(-c3nnc[nH]3)n2)c1 (configuration not stated),136
20,Cc1ccccc1C(=O)N1CCN(c2ccc(-n3cncn3)nn2)CC1,17.86
21,CC(Cn1cccn1)NCC(=O)NC1(C#N)CCCCC1 (configuration not stated),4.138
22,O=C(O)CSc1nccc(-c2ccc3c(c2)OCO3)n1,78.66
23,Brc1ccc2[nH]c3c(c2c1)CCCC3c1nn[nH]n1 (configuration not stated),153.1
24,CCc1nnc2n1CCN(Cc1nc(-c3ccoc3)no1)C2,-0.9507
25,O=C(O)C(F)(F)F.O=C([C@@H]1CC[C@@H]2[C@@H](CCN2CCOCc2ccccc2)O1)N1CCCC1,-30.56
26,COc1ccccc1CCNC(=O)CN1CCCC1c1noc(C)n1 (configuration not stated),-5.748

row,SMILES,Percent Effect [%]
1,CN1CC2(CCN(CCOCCO)CC2)CC(c2ccccc2)C1=O (configuration not stated),-8.792
2,COc1cccc(OCCNCc2ccccc2)c1.O=C(O)C(=O)O,105.9
3,Cc1nnsc1CN(C)Cc1ccc(C(=O)Nc2sccc2C#N)cc1,-8.441
4,CS(=O)(=O)NCC1CCCN(c2ccc(C#N)cn2)C1 (configuration not stated),7.798
5,COCCNc1c(-c2ccc(C)cc2)c(=O)c1=O,115.7
6,CCOCC(=O)N1CCn2cc(CN(C)Cc3ccco3)nc2C1,-7.292
7,CS(=O)(=O)NC1CCN(C(=O)COCc2ccccc2)CC1,-3.192
8,Cc1[nH]c2c(C)ccc(C)c2c1CC(=O)NCc1csc(N(C)C)n1,-37.05
9,CC(C)Oc1ccc(C(=O)NCc2ccc3c(c2)CCCN3C)cn1,82.05
10,Cc1oncc1C(=O)N1C[C@H]2CCCC(N(C)Cc3cccs3)[C@H]2C1.O=C(O)C(F)(F)F (some centres not stated),13.96
11,COc1ccc(NC(=O)Nc2c(O)c3ccccc3oc2=O)cc1,106
12,CCn1c(CN(C)C(=O)c2ccc(OC)nc2)nc2ccccc21,-6.401
13,c1csc(N2CCN(c3ncnc4sccc34)CC2)n1,140.7
14,CC(C)N1CCCn2nc(C(=O)NCCc3ccccn3)cc2C1,-11.55
15,CCn1nc(CC(C)C)cc1C(=O)NCCn1cccc1,-13.46
16,CC[C@@]1(O)CCN(Cc2cc(C3CCCCC3)no2)C[C@H]1O,5.851
17,O=C(COc1ccccc1F)N1CCCCC1c1ccn2ccnc2n1 (configuration not stated),107.9
18,Cc1noc(C)c1CN(C)C(C)c1cccs1 (configuration not stated),-4.592
19,COCC(=O)NCCc1ccc(I)s1,-6.07
20,COCC1CC2(CCN(C(=O)C3CCSCC3)CC2)CO1 (configuration not stated),-14.44
21,Cc1noc(C)c1CN1CCCC(CN(C(=O)OC(C)(C)C)C(C)C)C1 (configuration not stated),-2.017
22,CCCNC(=O)CN1CCC(NCc2c(C)nn(C)c2OC)CC1,-12.27
23,CC(C)COCCC(=O)NS(=O)(=O)c1ccc(Cl)s1,13.2
24,CNC(=O)c1cccnc1NCCOc1ccc(CC#N)cc1,4.731
25,Cc1nc(NC(=O)C2CCCN(C(N)=O)C2)sc1-c1ccccc1 (configuration not stated),3.163
26,Cc1sc(NC(=O)CN(C)S(C)(=O)=O)c(C#N)c1C,5.3

row,SMILES,Percent Effect [%]
1,CCNc1ncc(C(=O)N2CCOC(CCCC(C)C)C2)cn1 (configuration not stated),18.06
2,COc1cccc(-c2noc(-c3ccc(NCCCO)nc3)n2)c1OC,11.35
3,Cc1nnc(CN(C)CC(=O)N2CCCN(C3CCCC3)CC2)n1C,-1.28
4,COc1cc(CN(C)C(=O)Nc2cc(C)on2)ccc1SC,-6.064
5,CN(C)c1cc(CNC(=O)Nc2ccc(S(C)(=O)=O)nc2)ccn1,-6.104
6,CCn1cc(CN2CCCN(C(=O)CCc3cnn(C)c3)CC2)cn1,103.4
7,CCc1ccc(CN(C)Cc2cnc(S(=O)(=O)CC)n2CCOC)cc1,-8.303
8,COc1cccc(CC(C)NC(=O)c2ccc(CNC(C)=O)cc2)c1 (configuration not stated),-2.536
9,Cc1cc(C)n(C2CCCN(C(=O)c3cc(C(N)=O)cs3)C2)n1 (configuration not stated),143.1
10,O=C(C1=CCCC1)N1CCC[C@]2(C[C@@H](OCc3ccccn3)CO2)C1.O=C(O)C(F)(F)F,5.284
11,COc1ccc(NC(=O)Cn2nc(C)c(C)cc2=O)cc1,-2.265
12,O=C1COc2cccc(OCc3ccccn3)c2N1,-1.975
13,CCc1nc(C)c(C(=O)N2CCNCC2C(=O)Nc2ccc(C)nc2)o1 (configuration not stated),1.705
14,Cn1cc(Br)cc(NC(=O)CC2CCC2)c1=O,5.375
15,CC(=O)Nc1ccc(Oc2ccc(CN3CCCC3)cc2F)cc1,96.27
16,CCOCCCn1c(NC(=O)c2cnc(C)cn2)nc2ccccc21,19.12
17,CN1CCCC[C@@H]2[C@H]1[C@@H](c1ccccc1)CCN2C(=O)c1cnccn1,3.186
18,Cc1cc(CN(C)C(=O)C(c2ccccc2C)N(C)C)on1 (configuration not stated),-6.719
19,CCCC1(CO)CCCN(C(=O)CCCn2nc(C)cc2C)C1 (configuration not stated),0.5939
20,Cc1noc(C)c1CN1CCOC2(CCCN(c3ccccn3)C2)C1 (configuration not stated),-3.1
21,CN(C)CCO[C@H]1CN(C(=O)c2ccc3c(c2)OCO3)[C@@H]2COC[C@H]12,-7.678
22,Cc1nc(CN(C)Cc2nc(-c3sccc3C)oc2C)no1,-9.354
23,COc1ccc(CNC(=O)CCSCc2csc(C)n2)cn1,99.67
24,Cn1ccc(CN2CCCC23CCN(Cc2cccc(F)c2)CC3)n1.O=C(O)C(F)(F)F.O=C(O)C(F)(F)F,121.8
25,CCc1ncnc2c1CCN(Cc1cccs1)CC2.O=C(O)C(F)(F)F,-3.657
26,CC(C1CC1)N(C)Cc1nnc(-c2ccco2)o1 (configuration not stated),-0.554

row,SMILES,Percent Effect [%]
1,Cc1nc(CN2C(=O)CCC23CCN(c2ncccn2)CC3)cs1.O=C(O)C(F)(F)F,11.75
2,Cc1ccc(S(=O)(=O)NCc2cccc(C(=O)N3CCCC3)c2)cc1F,110.6
3,O=C(O)C(F)(F)F.O=C1CC2(CCCCN2C(=O)Cc2ccccc2)CN1c1cccnc1 (configuration not stated),-0.631
4,CC(c1nc(C(C)(C)C)no1)N1CCN(C(=O)CN2CCOCC2)CC1 (configuration not stated),87.21
5,Cc1cccc(C(C(=O)N(C)Cc2ccco2)N(C)C)c1 (configuration not stated),9.844
6,CCc1nccn1CCCNC(=O)c1cnn(-c2ccccc2OC)c1,86.43
7,Cc1cccc(CNC(=O)CC2CCN(S(C)(=O)=O)CC2)n1,82.07
8,O=C(NC(Cc1ccsc1)c1nccs1)C1CC1 (configuration not stated),111.3
9,Cc1nn(C)c(C)c1-c1ccnc(N(C)Cc2nc(C(C)C)no2)n1,-10.91
10,CNc1cc(C)nc(C2CN(Cc3ccc(C)nc3)CCO2)c1 (configuration not stated),-3.28
11,c1cc(-c2ccc(CN3CCC4(CCNCC4)CC3)s2)[nH]n1,13.89
12,CCC1CCCCCN1C(=O)c1cc(C#N)c(SC)[nH]c1=O (configuration not stated),95.93
13,CC(C)NS(=O)(=O)c1cc(C(=O)O)cc(-c2ccccc2CO)c1,11.88
14,O=C(N[C@H]1CCCC[C@@H]1O)c1cccc(-c2nc3ccccc3[nH]2)c1,102.7
15,O=C(O)c1ccccc1CN1CCC2(Cc3ccccc3CNC2=O)C1 (configuration not stated),101.8
16,O=C(NC1CC1)[C@H]1CC[C@@H]2[C@@H](CCN2c2ncc(F)cn2)O1.O=C(O)C(F)(F)F,-10.92
17,O=C(O)C(c1ccc2c(c1)OCO2)N1CCC(O)(c2cccnc2)CC1 (configuration not stated),-24.46
18,Cc1cn2c(n1)CCC(NS(=O)(=O)c1sc(C)nc1C)C2 (configuration not stated),-17.67
19,O=C(CSc1ccccc1)Nc1cnn(CC(=O)N2CCCO2)c1,2.043
20,Cc1nccn1CCC1CCCCN1C(=O)c1ccc2[nH]nnc2c1 (configuration not stated),-0.5329
21,O=C(CN1CCCC1Cn1cccn1)NC1CCOCC1 (configuration not stated),-8.305
22,Cc1ncncc1C(=O)N1CCCN(Cc2nccn2C(C)C)CC1,-12.73
23,Cc1nc2ccccc2nc1CN1CCCC(Cn2cncn2)C1 (configuration not stated),-7.654
24,Cc1cnn(CC(C)NCc2c(C)nn(Cc3ccccc3)c2C)c1 (configuration not stated),-7.761
